High-throughput results from PubChem.
Only some compounds are listed: those with a hit (about 2.7% of all), similar ones and a draw of the others.
aDG glyco up – alpha-DG glycosylation activation. AID 624168. Pro5-aDG cells, alpha-DG glycosylation AlphaScreen (IIH6); 0% Pro5, 100% B10-LARGE cell signal. 0.22% of 360,000 active. activation, % at 10 µM;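 active means activation of at least 8% versus controls, or a plate z-score of at least 8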;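 further: Pro5 are CHO cells carrying HIG-tagged alpha-DG that lacks glycosylation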
TAG inh – inhibitors of triacylglycerol accumulation | H9c2 cells, Nile Red lipid (TAG) fluorescence; cells loaded with 200 µM oleic acid | inhibition, % at 12.5 µM | 0.66% of 230,000 active | AID 651582;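 active means pattern-corrected inhibition of lipid staining of at least 50% with the nuclear-stain viability signal not falling by more than 50%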;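 further: 0% = DMSO wells and 100% = triacsin C control wells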
NadD block – inhibitors of Staphylococcus aureus NadD. purified NadD enzyme, colorimetric absorbance read-out. inhibition, % at 20 µM. 0.78% of 360,000 active. AID 602399; in the data active means inhibition above about 26%
MPTP inh – permeability transition pore inhibition | 1.4% of 360,000 active | isolated mouse mitochondria, Ca2+ swelling absorbance, 30 min | inhibition, % at 10 µM;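 active means inhibition of 50% or more, scaled per plate between neutral and stimulator controls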;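 further: 0% = DMSO wells given calcium and 100% = 1 mM EGTA wells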
MPTP counter – mitochondrial membrane potential, counter-screen. inhibition, % at 10 µM. isolated mitochondria, Rhodamine 123 fluorescence. AID 624504. shares compounds with MPTP inh. 78% of 5,000 active; in the data active means inhibition above about 22%;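 further: 0% = DMSO vehicle and 100% = positive control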
MPTP swell DR – dose response confirmation of mitochondrial permeability transition pore inhibitors | shares compounds with MPTP inh | isolated mitochondria swelling, absorbance | IC50, µM | 58% of 780 active; in the data active means IC50 below about 20 µM
MPTP counter DR – counter-screen for mitochondrial permeability transition pore inhibitors, dose response; shares compounds with MPTP inh; isolated mitochondria counterscreen, fluorescence read-out; 49% of 780 active; IC50, µM; in the data active means IC50 below about 80 µM
* = called active by the depositor.

Results for CC(=O)c1nn(-c2ccc(C(F)(F)F)cc2)c(=O)[nH]c1=O ?
aDG glyco up: 0.1; NadD block: -1.5; MPTP inh: -0.4

How did Cc1cc(C)nc(/N=C(\N)Nc2ccc(S(=O)(=O)O)cc2)n1 do in these assays?
aDG glyco up: -0.1; NadD block: -0.2; MPTP inh: -0.8

How did Cc1nn(-c2ccccc2)c(C)c1NC(=O)COC(=O)Cc1ccccc1F do in these assays?
aDG glyco up: 0.1; TAG inh: -0.1; NadD block: -3.3; MPTP inh: -1.8

How did O=C(CCc1ccccc1)NC(=S)Nc1cccc(Br)c1 do in these assays?
aDG glyco up: -0.1; NadD block: -3.0; MPTP inh: 5.8

How did CN(CC(=O)Nc1ccccc1Cl)C(=O)CSc1nncn1C do in these assays?
aDG glyco up: -0.2; TAG inh: 0.1; NadD block: -4.5; MPTP inh: -1.0

How did CCNC(=S)NNC(=O)c1cc(-c2ccc(OC)cc2)nc2ccccc12 do in these assays?
aDG glyco up: -0.2; TAG inh: -6.9; NadD block: 1.7; MPTP inh: 4.4

What do the screens show for `CN(/N=C/c1cc(Cl)cc(Cl)c1O)C(=S)NC(C)(C)C`?
aDG glyco up: 0.0; TAG inh: -0.9; NadD block: 5.8; MPTP inh: 85.1*; MPTP counter: 74.7*

What do the screens show for `O=C(/C=C/NNC(=O)c1ccccc1)c1ccc(Br)cc1`?
aDG glyco up: 0.1; TAG inh: 14.7; NadD block: 1.1; MPTP inh: 1.3

Results for CCC(=O)N1CCN(c2ccc(NC(=S)NC(=O)COc3ccccc3)cc2)CC1 ?
aDG glyco up: 0.1; TAG inh: -15.2; NadD block: -3.3; MPTP inh: 13.2

Results for O=S(=O)(Nc1nc2ccccc2nc1NCC1CCCO1)c1cc(Cl)ccc1Cl (configuration not stated) ?
aDG glyco up: -0.1; TAG inh: 5.4; NadD block: 4.2; MPTP inh: 32.0

How did Cc1ccc(-c2nn(-c3ccccc3)cc2CNCc2ccccc2)cc1 do in these assays?
aDG glyco up: 0.9; NadD block: 5.5; MPTP inh: 95.7*; MPTP counter: -3.1; MPTP swell DR: 4.71*; MPTP counter DR: 30.5*

How did CCc1cc(=O)n2[nH]c(C)c(-c3ccc(OC)cc3)c2n1 do in these assays?
aDG glyco up: 0.1; TAG inh: 3.6; NadD block: 1.6; MPTP inh: -0.6

Results for CC1CCN(S(=O)(=O)c2nnc(NC(=O)c3cccc(Cl)c3)s2)CC1 ?
aDG glyco up: 0.9; TAG inh: -4.9; NadD block: 4.2; MPTP inh: 82.7*; MPTP counter: 78.6*

What do the screens show for `COc1ccc(-c2nnc(CSc3nnc(-c4ccncc4)n3C3CCCCC3)o2)cc1OC`?
aDG glyco up: -0.1; NadD block: -5.6; MPTP inh: 4.6

How did O=C1NC[C@@H](CCCCN2CCN(CCc3ccccc3)C(=O)C2=O)N(CCC2CCCCC2)C1=O do in these assays?
aDG glyco up: 0.0; NadD block: 16.5; MPTP inh: 1.0

Results for CC(C)Cc1ccc(C(C)C(=O)Nc2ccccc2O)cc1 (configuration not stated) ?
aDG glyco up: 1.2; TAG inh: -28.5; NadD block: -1.5; MPTP inh: 89.6*; MPTP counter: 95.3*

Results for CS(=O)(=O)c1ccc(Cl)c(NC(=O)CN2CCN(C(=O)c3cccs3)CC2)c1 ?
aDG glyco up: -0.1; TAG inh: 21.6; NadD block: -1.5; MPTP inh: -0.8

What do the screens show for `COC(=O)c1ccc(NC(=O)Nc2ccc(F)cc2F)cc1`?
aDG glyco up: 0.1; TAG inh: -9.0; NadD block: -0.1; MPTP inh: 85.8*; MPTP counter: 95.6*

How did CN(C)C(=O)COc1ccc2c3c(c(=O)oc2c1)CCCC3 do in these assays?
aDG glyco up: 0.0; TAG inh: -1.8; NadD block: -1.9; MPTP inh: 0.6

Results for O=[N+]([O-])c1ccc2[nH]c(=S)sc2c1 ?
aDG glyco up: -0.2; TAG inh: -3.8; NadD block: 15.1; MPTP inh: 57.4*; MPTP counter: 76.9*

What do the screens show for `CCOC(=O)/C(C#N)=N/Nc1ccc(S(=O)(=O)N2CCc3ccccc32)cc1`?
aDG glyco up: 0.2; TAG inh: -5.4; NadD block: 9.9; MPTP inh: 89.2*; MPTP counter: 88.8*

Results for O=C(CN1C(=O)NC2(CCCCC2)C1=O)Nc1cc(C(F)(F)F)ccc1N1CCCC1 ?
aDG glyco up: 0.0; TAG inh: -2.2; NadD block: -0.6; MPTP inh: -0.5

How did COc1ccc(NC(=O)Nc2cccc(C(F)(F)F)c2)cn1 do in these assays?
aDG glyco up: 1.1; TAG inh: -7.0; NadD block: -0.7; MPTP inh: 100.0*; MPTP counter: 89.9*

How did CCCCCc1c2c(cc(O)c1C(=O)O)OC(=O)c1cc(C(=O)CCCC)c(OC)cc1O2 do in these assays?
aDG glyco up: -0.1; NadD block: 15.5; MPTP inh: 95.1*; MPTP counter: 57.3*

What do the screens show for `c1coc(CN(Cc2ccco2)c2ncnc3c2oc2ccccc23)c1`?
aDG glyco up: 1.7; NadD block: 6.0; MPTP inh: 83.4*; MPTP counter: 66.6*

What do the screens show for `COc1cccc(NC(=O)NC2(C(F)(F)F)Oc3ccccc3O2)c1`?
aDG glyco up: 0.2; TAG inh: 26.5; NadD block: -4.6; MPTP inh: 96.7*; MPTP counter: 83.4*

Results for CCN(CC)S(=O)(=O)c1ccc(C)c(NC(=O)CNCCN(C(C)C)C(C)C)c1 ?
aDG glyco up: 0.4; TAG inh: -4.5; NadD block: 1.3; MPTP inh: 1.2

What do the screens show for `COc1cccc(C(=O)NNC2=C(C(=O)C(F)(F)F)CCC2)c1`?
aDG glyco up: -0.1; TAG inh: 3.9; NadD block: 0.8; MPTP inh: 62.6*; MPTP counter: 45.3*

Results for CCOc1ccccc1C(=O)Nc1cc(Cl)ccc1O ?
aDG glyco up: 0.0; TAG inh: 20.6; NadD block: -9.3; MPTP inh: 92.2*; MPTP counter: 75.8*

Results for NS(=O)(=O)c1ccc(NC(=O)c2ccc(S(=O)(=O)N3CCc4ccccc43)cc2)cc1 ?
aDG glyco up: -0.1; NadD block: 27.7; MPTP inh: 0.8

Results for S=C(NCc1ccco1)Nc1ccc(Oc2ccccc2)cc1 ?
aDG glyco up: 0.4; NadD block: -2.5; MPTP inh: 77.8*; MPTP counter: 84.7*

How did Cc1cc(C)c(N2CCN(S(=O)(=O)N3CCCCCC3)CC2)c(C)c1 do in these assays?
aDG glyco up: 0.6; TAG inh: -13.8; NadD block: -4.4; MPTP inh: 78.9*; MPTP counter: 13.3; MPTP swell DR: inactive; MPTP counter DR: 17.4*

Results for Cc1sc(NC(=S)NC(=O)c2ccccc2)c(C#N)c1C ?
aDG glyco up: -0.2; TAG inh: -17.9; NadD block: 8.1; MPTP inh: 69.6*; MPTP counter: 84.3*

How did O=C(C1CCCN(c2ncnc3c2nc2n3CCCCC2)C1)N1CCN(c2ccccc2F)CC1 (configuration not stated) do in these assays?
aDG glyco up: -0.1; NadD block: -0.3; MPTP inh: 0.2

How did Cc1ccc(C)c(NC(=S)NCCSc2ccc(Cl)cc2)c1 do in these assays?
aDG glyco up: 0.4; TAG inh: -33.9; NadD block: 1.2; MPTP inh: 75.9*; MPTP counter: 90.5*

What do the screens show for `CC(C)(C)c1ccc(CNc2ccc([N+](=O)[O-])cn2)cc1`?
aDG glyco up: -0.2; NadD block: 1.0; MPTP inh: 56.4*; MPTP counter: 74.8*
